PubChem BioAssay AID651784 (National Center for Advancing Translational Sciences (NCATS), 2012)
Results filed as inconclusive are left out. The source made the active and inactive calls. Calls follow the shape of the dose curve; as a rule, active = well fitted inhibition curve with a large enough effect; inconclusive = small, poorly fitted or top-dose-only effect; inactive = no such curve, though single readings can be large or run the other way.

Assay: Acumen qHTS Assay for Inhibitors of the mTORC1 Signaling Pathway in MEF (Tsc2-/-, p53-/-) Cells: Hit Validation;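 also: phospho-rpS6 Ser235/236 immunofluorescence normalized to propidium iodide cell count; nearly all actives have a fitted effect of over 65% in size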;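 as to activity change, negative = inhibition: cells exposed to compound for 24 hours; plate controls were DMSO for no effect and 7.5 nM rapamycin control for full effect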
Conditions: Acumen imaging; activity change, negative = inhibition: at 37.3 µM (top of the series)
Potency is read from the fitted curve at half-maximal effect.

SMILES | activity change, negative = inhibition [%] | Potency
CC(C)CCNc1nc(Nc2ccccc2)c2cnn(C)c2n1 | 17.1 | –
Cc1ccc(C)c(Cn2c3ccccc3c3cnn(CC(=O)NC(C)CCc4ccccc4)c(=O)c32)c1 (stereo unspecified) | – | 7.36 µM (active)
CCOc1ccc(N(Cc2ccccc2)C(=O)c2nc(S(C)(=O)=O)ncc2Cl)cc1 | – | 2.93 µM (active)
CC(C)N(C(=O)CSc1nc2ccc(Cl)cc2[nH]1)c1ccccc1 | -16 | –
COc1ccc(NC(=O)c2c(NC(=O)COc3ccccc3)sc3c2CCC(C)C3)cc1 (stereo unspecified) | 6.92 | –
CCCSc1oc(-c2ccco2)nc1S(=O)(=O)c1ccc(Br)cc1 | 4.39 | –
CCCCOc1ccccc1C1CC(=O)Nc2ccc3ccccc3c21 (stereo unspecified) | -10.2 | –
COc1cc(C(=O)n2nc(C)c(Sc3ccc(Cl)cc3)c2C)cc(OC)c1OC | -8.63 | –
COC(=O)c1ccccc1NC(=O)CSc1n[nH]c(CC(C)C)n1 | 5.05 | –
CS(=O)(=O)N(CC(=O)NCCc1ccccc1)c1cc(C(F)(F)F)ccc1Cl | 30.3 | –
CC(C)c1nnc(NC(=O)c2nc(S(=O)(=O)Cc3ccccc3)ncc2Cl)s1 | -86.2 | –
CCCCNC(=O)CSc1nc2nc(C)c(Cc3ccccc3C)c(C)n2n1 | 7.74 | –
O=C(NCCN1CCN(c2cccc(Cl)c2)CC1)Nc1ccccc1C(F)(F)F | -3.27 | –
CCS(=O)(=O)c1ncc(Cl)c(C(=O)N2CCN(c3cccc(Cl)c3)CC2)n1 | – | 1.31 µM (active)
CCS(=O)(=O)c1oc(-c2ccc(F)cc2)nc1S(=O)(=O)c1ccccc1 | – | 0.369 µM (active)
COc1ccc(CNCCC(c2ccc3c(c2)OCO3)c2ccccc2OC)cc1 (stereo unspecified) | -87.3 | –
